From PubChem BioAssay (EPA / NIEHS)
Several values for one entry are separate records, joined by “and”; a condition that tells them apart may be missing. Equal values may be shown once. Some compounds were tested as several samples or in several runs, with calls that do not always agree. Activity calls are given as the source filed them. The calls were made as follows: active = hit-call score of the fitted dose curve at least 0.9, where 1 is the maximum; inactive = score below 0.9.

Experiment: ATG_Ets_CIS: Attagene CIS-FACTORIAL HepG2 Assay for human Erythroblast Transformation Specific (ETS) (AID 2282941)
Conditions: HepG2 ETS cis-reporter transcription; AC50: actives raise or lower the signal unless noted; outcome: actives raise or lower the signal unless noted
Procedure: ATG_CIS is a cell-based, multiplexed-readout assay that uses HepG2, a human liver cell line, with measurements taken at 24 hours after chemical dosing in a 24-well plate.ATG_Ets_CIS is one of 52 assay component(s) measured or calculated from the ATG_CIS assay. It is designed to make measurements of mRNA induction, a form of inducible reporter, as detected with fluorescence intensity signals by Reverse transcription polymerase chain reaction (RT-PCR) and Capillary electrophoresis technology.Data from the assay component ATG_Ets_CIS was analyzed into 1 assay endpoint. This assay endpoint, ATG_Ets_CIS, was analyzed with bidirectional fitting relative to DMSO as the negative control and baseline of activity. Using a type of inducible reporter, measures of mRNA for gain or loss-of-signal activity can be used to understand the reporter gene at the transcription factor-level as they relate to the gene ETS1. Furthermore, this assay endpoint can be referred to as a primary readout, because this assay has produced multiple assay endpoints where this one serves a reporter gene function. To generalize the intended target to other relatable targets, this assay endpoint is annotated to the dna binding intended target family, where the subfamily is winged helix-turn-helix.
Human liver HepG2 cells are transiently transfected with multiple reporter transcription units (MRTUs) in 6-well plates using FuGene 6 reagent (Roche; 3 ml FuGene/1 mg DNA). The MRTU constructs are regulated by a cis-regulating element (promoter). […] A major difference between the CIS and TRANS system is that in CIS activities of endogenous TFs are measured, whereas the TRANS assay evaluates changes in activities of exogenous, chimeric NR-Gal4 proteins. […] At the end of 24 hour incubation, total RNA was isolated using TriZol reagent (Invitrogen). The isolated RNA is then reverse-transcribed using oligo(dT) primer and Mo-MLV reverse transcriptase (Invitrogen) with DNAse I (Ambion) treatment for 30 min. The one-tenth of the produced cDNA was amplified by PCR using Taq DNA polymerase (Invitrogen) and two reporter sequence-specific primers. The PCR products were fluorescently labeled by primer extension with 6-arboxyfluorescein (6-FAM) 5'-labeled reporter sequence-specific primer (2 min at 95 C, 20 s at 68 C and 10 min at 72 C) and these products were digested with 5U of HpaI (New England Biolabs) for 2h at 37 C. The fragments were purified using Qiaquick PCR columns (Qiagen), analyzed on an ABI 3130xL genetic analyzer (Applied Biosystems) with peak positions identified by using a set of X-rhodamine (ROX)-labeled MapMarker1000 molecular weight standards (BioVentures). The raw capillary electrophoresis data was processed using Attagraph software (Attagene).

outcome, inactive:
O=C(F)C(F)(F)C(F)(F)C(F)(F)C(=O)F, COC(=O)C(F)(F)C(F)(F)C(F)(F)F, Cc1ccc(C(=O)c2ccccc2)cc1, N=C(N)c1ccc(OCCCCCOc2ccc(C(=N)N)cc2)cc1, c1cc[nH]c1, CCO[Si](C)(C)OCC, FC(F)(F)C1(F)C(F)(F)C(F)(F)C(F)(F)C(F)(C(F)(F)F)C1(F)F (stereo not given), NCc1cccc(CN)c1, CC[N+](CC)(CC)Cc1ccccc1, OCC(CO)(CBr)CBr, CNNCc1ccc(C(=O)NC(C)C)cc1, COc1cc([N+](=O)[O-])ccc1N, O=P(O)(O)CCC(F)(F)C(F)(F)C(F)(F)C(F)(F)C(F)(F)C(F)(F)F, NC(=NCCCCCCN=C(N)/N=C(\N)Nc1ccc(Cl)cc1)/N=C(\N)Nc1ccc(Cl)cc1, C=CC(=O)OCCC(F)(F)C(F)(F)C(F)(F)C(F)(F)C(F)(F)C(F)(F)C(F)(F)C(F)(F)F, CCOC(OCC)C(=O)c1ccccc1, c1ccc(CNc2ncnc3c2ncn3C2CCCCO2)cc1 (stereo not given), Cc1cc(C(C)(C)C)c(O)c(C(C)(C)C)c1, Nc1ccc(O)c(C(=O)O)c1, COC(=O)CC(C(C)=O)C(=O)OC (stereo not given), CC1=CC(=O)c2ccccc2C1=O, O=C1C=CC(=O)N1c1cccc(N2C(=O)C=CC2=O)c1, CC(C)C=O, C/C=C/C(=O)C1=C(C)CCCC1(C)C, CC(=O)CC(C)C, COc1cccc(O)c1, CCc1cccc(CC)c1NC(=O)C(=O)O, CC(C)CCOCCC(C)C, Cc1cc(C(=C2C=CC(=Nc3ccc(S(=O)(=O)O)cc3)C=C2)c2ccc(Nc3ccc(S(=O)(=O)O)cc3)cc2)cc(S(=O)(=O)O)c1N, O=C1OC2(c3ccccc31)c1cc(I)c(O)c(I)c1Oc1c2cc(I)c(O)c1I, O=C(F)C(F)(F)C(F)(F)C(F)(F)C(F)F, CCCCCCCCCCCC[N+](C)(C)Cc1ccccc1, NNc1nc(-c2ccc([N+](=O)[O-])cc2)cs1, FC(OC(F)(F)C(F)(F)C(F)(F)F)C(F)(F)F (stereo not given), CS(=O)(=O)c1ccc([C@@H](CC2CCCC2)C(=O)Nc2cnccn2)cc1Cl, FC(F)(F)C(F)(F)C(F)(F)C(F)(F)I, O=S(=O)(O)c1ccccc1

AC50, active:
NC(=NCCCCCCN=C(N)/N=C(\N)Nc1ccc(Cl)cc1)/N=C(\N)Nc1ccc(Cl)cc1 7.45 µM and 6.93 µM, Cc1cc(C(C)(C)C)c(O)c(C(C)(C)C)c1 33.4 µM, CCCCCCCCCCCC[N+](C)(C)Cc1ccccc1 11.1 µM
